Measurements taken from PubChem BioAssay.
For some of these results: Results with a measured potency or affinity are listed apart. Active and inactive are the calls of the source.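 How the source made its calls, unless noted: active means calcium signal cut by more than 3 SD below the full-agonist control yet still positive, in both repeats and the earlier primary screen; inactive means the rest.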

How the values were obtained:
[1] = test system: TRPC4 beta (transient receptor potential cation channel C4), mouse; assay: TRPC4 cation channel opening, retest – cell-based, Fluo4 calcium, HEK293 TRPC4beta/mu-opioid, duplicates, 10 µM, confirmation (AID 2426;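 active means fluorescence ratio normalized to control raised more than 50% in primary screen plus both repeat runs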;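 further: percent rise of integrated ratio over buffer wells lacking compound which define 0%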); conditions: Fluo4 calcium fluorescence, at 10 µM; stronger effect = higher value
[2] = test system: transient receptor potential cation channel C4 beta (TRPC4), mouse; assay: TRPC4 cation channel opening, second retest – cell-based, second round, Fluo4, HEK293 TRPC4beta/mu-opioid, 1 µM, confirmation (AID 2461;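 active means primary screen active and over 50% activation in each of two duplicate runs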;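 on activation: 0% = wells without test compound as baseline of integrated fluorescence ratio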); conditions: Fluo4 calcium fluorescence, at 1 µM; stronger effect = higher value
[3] = test system: TRPC4 (transient receptor potential cation channel C4 beta), mouse; assay: potentiation of DAMGO EC20 TRPC4 response – cell-based, second round, Fluo-4, HEK293 TRPC4beta/mu-opioid, 1 µM, confirmation (AID 2554;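 active means primary screen hit whose fluorescence ratio, in both repeats, exceeds the weak agonist control mean by 3 SD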); conditions: DAMGO EC20, Fluo-4 calcium flux, at 1 µM; stronger effect = higher value
[4] = test system: TRPC4 beta (transient receptor potential cation channel C4), mouse; assay: potentiation of DAMGO EC20 TRPC4 response – cell-based, Fluo-4, HEK293 TRPC4beta/mu-opioid, confirmation (AID 2555;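 active means primary screen hit whose calcium fluorescence ratio, in both repeats, exceeds the weak agonist control mean by 3 SD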); conditions: DAMGO EC20, Fluo-4 calcium flux, at 10 µM; stronger effect = higher value
[5] = target: Short transient receptor potential channel 4 (Mus musculus) (UniProt Q9QUQ5); assay: blockers of DAMGO-evoked TRPC4 calcium flux – cell-based, Fluo4, HEK293 TRPC4beta/mu-opioid, confirmation (AID 2636); conditions: at 10 µM; stronger effect = higher value
[6] = target: Short transient receptor potential channel 4 (Mus musculus) (UniProt Q9QUQ5); assay: blockers of DAMGO-evoked TRPC4 calcium flux – cell-based, second round, Fluo4, HEK293 TRPC4beta/mu-opioid, 1 µM, confirmation (AID 2637;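 active means calcium signal ratio cut to more than 3 SD under the fully stimulated control mean yet still positive, in both repeats and the primary screen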); conditions: at 1 µM; stronger effect = higher value
[7] = target: Short transient receptor potential channel 4 (Mus musculus) (UniProt Q9QUQ5); assay: potentiation of DAMGO-evoked TRPC4 calcium signal – cell-based, HEK293 TRPC4/mu-opioid, Fluo-4 calcium, EC20 DAMGO, dose response (AID 434941;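 active means earlier screen potentiator hit that boosts the TRPC4 ion channel at some dose, with a dose response; inactive means no potentiation, no dose response, or not a prior hit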;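 further: calcium entry triggered by an EC20 dose of DAMGO at the co-expressed mu-opioid receptor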)
[8] = target: Short transient receptor potential channel 4 (Mus musculus) (UniProt Q9QUQ5); assay: block of DAMGO-driven TRPC4 calcium entry – cell-based, HEK293 TRPC4/mu-opioid, Fluo-4 calcium, dose response (AID 434942;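 active means primary screen inhibitor hit that blocks the TRPC4 channel at some tested dose, yielding a dose curve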)
[9] = target: Short transient receptor potential channel 6 (Mus musculus) (UniProt Q61143); assay: TRPC6 blockade by TRPC4 inhibitor hits – cell-based, HEK293, membrane potential dye, duplicate, selectivity assay for TRPC4 inhibitor project, confirmation (AID 434948;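 active means active in primary screen and both duplicates, each dropping signal beyond three positive-control SD with fluorescence still positive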); conditions: HEK293 TRPC6, membrane potential dye fluorescence, at 10 µM, stimulated with maximal-effect acetylcholine; stronger effect = higher value
[10] = target: Short transient receptor potential channel 6 (Mus musculus) (UniProt Q61143); assay: TRPC6 opening by TRPC4 activator hits – cell-based, HEK293, membrane potential dye, duplicate, selectivity assay for TRPC4 activator project, confirmation (AID 434950;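 active means membrane potential signal rise above negative control mean plus 3 SD in both duplicates, also active in the earlier TRPC4 screen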;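 on activation: 0% = buffer only wells and 100% = acetylcholine maximal-effect wells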); conditions: HEK293 TRPC6, membrane potential fluorescence, at 10 µM; activation: stronger effect = higher value; outcome: activation
[11] = target: Short transient receptor potential channel 6 (Mus musculus) (UniProt Q61143); assay: positive modulators of mouse TRPC6 channel – HEK293 cells, membrane potential dye, duplicate, selectivity assay for TRPC4 potentiator project, confirmation (AID 434952;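 active means compound raising the membrane signal above positive-control mean plus 3 SD in both repeats, and a primary screen hit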); conditions: HEK293 TRPC6, membrane potential dye fluorescence, at 10 µM, maximal acetylcholine added after compound; stronger effect = higher value
[12] = target: Short transient receptor potential channel 4 (Mus musculus) (UniProt Q9QUQ5); assay: calcium flux activators in TRPC4/5HT1a cells, counter-screen for TRPC4 activator project, cell-based, second counter screen, HEK293 TRPC4/5HT1a, Fluo-4 (AID 434977;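 active means calcium signal rise above buffer-control mean plus 5 SD in both duplicates, and also a hit in the primary screen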;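 on activation: plate controls were assay buffer for no effect and maximal serotonin response for full effect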); conditions: Fluo-4 calcium flux, at 10 µM; stronger effect = higher value
[13] = serotonin-gated TRPC4 signal block – cell-based, second counter screen, HEK293 TRPC4/5HT1a, Fluo-4, counter-screen for TRPC4 inhibitor project, confirmation (AID 434978;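 active means primary screen active whose calcium signal fell more than 3 SD beyond the full-serotonin control mean in both duplicate plates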;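 further: serotonin given first at submaximal then at maximal dose after compound preincubation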); conditions: Fluo-4 calcium flux, at 10 µM, serotonin added to trigger calcium flux; stronger effect = higher value
[14] = test system: TRPC4 (mouse), co-expressed with 5HT1a in HEK293; assay: enhancement of serotonin-evoked TRPC4 response – cell-based, second counter screen, HEK293 TRPC4/5HT1a, Fluo-4, counter-screen for TRPC4 potentiator project, confirmation (AID 434979;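 active means signal rise over 3 SD above mean of control wells given weak agonist, in both repeats and first screen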); conditions: Fluo-4 calcium flux, at 10 µM, serotonin added at its EC20 dose; stronger effect = higher value
[15] = nonspecific calcium rise without TRPC4 – cell-based, HEK293 mu-opioid receptor line, counter-screen for TRPC4 activator project, confirmation (AID 449723;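 active means hit in primary screen, with calcium signal over 5 SD above buffer well mean in both duplicates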;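 further: counter screen cells carry the mu-opioid receptor alone and lack TRPC4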); conditions: HEK293 mu-opioid cells, Fluo-4 calcium fluorescence, at 10 µM; stronger effect = higher value
[16] = nonspecific potentiation of DAMGO calcium response – cell-based, HEK293 mu-opioid receptor line, counter-screen for TRPC4 allosteric potentiator project, confirmation (AID 449724;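 active means calcium signal rise more than 3 SD above the low-dose agonist control mean, in both duplicate plates and the primary screen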); conditions: HEK293 mu-opioid receptor cells, Fluo-4 calcium flux, at 10 µM, compound added before EC20 DAMGO stimulus; stronger effect = higher value

Short transient receptor potential channel 6 (Mus musculus), sequence (Q61143 whole entry, looked up): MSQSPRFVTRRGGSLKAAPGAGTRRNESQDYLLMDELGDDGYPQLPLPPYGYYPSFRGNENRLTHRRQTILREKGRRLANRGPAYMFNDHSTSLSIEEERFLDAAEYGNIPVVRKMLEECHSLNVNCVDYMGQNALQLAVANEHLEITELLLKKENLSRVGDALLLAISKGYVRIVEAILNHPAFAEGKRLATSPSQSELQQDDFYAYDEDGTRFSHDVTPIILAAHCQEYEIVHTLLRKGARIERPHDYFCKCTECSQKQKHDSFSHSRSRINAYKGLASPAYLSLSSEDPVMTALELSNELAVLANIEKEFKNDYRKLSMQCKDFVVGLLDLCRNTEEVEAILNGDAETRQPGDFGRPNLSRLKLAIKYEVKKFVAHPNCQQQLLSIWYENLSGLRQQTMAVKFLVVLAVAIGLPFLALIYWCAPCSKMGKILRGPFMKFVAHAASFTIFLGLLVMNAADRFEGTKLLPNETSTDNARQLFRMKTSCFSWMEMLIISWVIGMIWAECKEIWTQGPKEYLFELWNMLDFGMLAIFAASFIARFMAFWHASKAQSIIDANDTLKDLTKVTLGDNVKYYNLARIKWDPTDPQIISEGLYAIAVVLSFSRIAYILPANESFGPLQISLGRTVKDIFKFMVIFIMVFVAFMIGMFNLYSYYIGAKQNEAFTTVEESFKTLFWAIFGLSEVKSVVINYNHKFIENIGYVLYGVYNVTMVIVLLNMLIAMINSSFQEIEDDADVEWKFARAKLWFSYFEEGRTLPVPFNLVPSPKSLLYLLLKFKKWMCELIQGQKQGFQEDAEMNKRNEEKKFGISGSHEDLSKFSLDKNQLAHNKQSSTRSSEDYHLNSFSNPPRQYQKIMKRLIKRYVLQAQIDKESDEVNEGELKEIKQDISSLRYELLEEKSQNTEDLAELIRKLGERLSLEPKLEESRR
Short transient receptor potential channel 4 (Mus musculus), sequence (Q9QUQ5 whole entry, looked up): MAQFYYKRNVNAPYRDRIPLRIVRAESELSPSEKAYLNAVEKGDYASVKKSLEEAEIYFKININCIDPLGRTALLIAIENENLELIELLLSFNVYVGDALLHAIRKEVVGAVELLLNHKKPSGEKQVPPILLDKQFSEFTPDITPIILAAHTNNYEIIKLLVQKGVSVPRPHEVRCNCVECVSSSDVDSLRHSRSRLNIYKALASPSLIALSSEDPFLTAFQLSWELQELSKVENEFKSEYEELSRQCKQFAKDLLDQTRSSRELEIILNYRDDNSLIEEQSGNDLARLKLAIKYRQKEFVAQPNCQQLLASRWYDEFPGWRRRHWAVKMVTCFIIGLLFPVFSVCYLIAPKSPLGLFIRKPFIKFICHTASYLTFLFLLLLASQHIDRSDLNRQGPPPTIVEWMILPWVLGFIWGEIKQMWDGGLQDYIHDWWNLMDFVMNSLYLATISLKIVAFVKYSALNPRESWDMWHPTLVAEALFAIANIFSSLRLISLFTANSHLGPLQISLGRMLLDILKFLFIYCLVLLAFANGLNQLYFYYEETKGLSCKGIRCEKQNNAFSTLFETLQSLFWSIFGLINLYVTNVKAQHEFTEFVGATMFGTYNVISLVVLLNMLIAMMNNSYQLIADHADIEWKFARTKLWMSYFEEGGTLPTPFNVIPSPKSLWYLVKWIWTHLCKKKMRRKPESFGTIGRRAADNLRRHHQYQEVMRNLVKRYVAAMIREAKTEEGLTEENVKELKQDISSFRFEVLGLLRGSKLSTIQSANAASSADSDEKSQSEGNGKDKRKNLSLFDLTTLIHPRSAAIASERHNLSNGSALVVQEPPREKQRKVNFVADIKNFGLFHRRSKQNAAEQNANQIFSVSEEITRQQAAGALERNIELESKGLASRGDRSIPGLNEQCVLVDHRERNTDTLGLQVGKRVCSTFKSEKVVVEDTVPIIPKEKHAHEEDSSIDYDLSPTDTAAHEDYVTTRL

Structure (SMILES) | activation [1] | activation [2] | outcome [3] | outcome [4] | outcome [5] | outcome [6] | outcome [7] | outcome [8] | outcome [9] | activation [10] | outcome [11] | activation [12] | outcome [13] | outcome [14] | outcome [15] | outcome [16] | outcome [2] | outcome [12] | outcome [10] | activation [15]
Cc1cccn2c(CNCCc3ccccn3)c(C(=O)N3CCOCC3)nc12 | 184% (active) | 55% (active) | inactive | inactive | inactive | inactive | inactive | inactive | inactive | 46.5% (active) | inactive | 57.2% (active) | inactive | inactive | inactive | inactive | – | – | – | –
CCOc1ncccc1C(=O)NCC(c1ccccc1)N(C)C (configuration not stated) | 155% (active) | – | inactive | inactive | inactive | inactive | inactive | inactive | inactive | 61% (active) | inactive | – | inactive | inactive | inactive | inactive | inactive | inactive | – | –
O=c1c(Cc2ccccc2)c(O)ccn1CCc1cnc[nH]1 | 134% (active) | – | inactive | inactive | inactive | inactive | inactive | inactive | inactive | – | inactive | 39.3% (active) | inactive | inactive | inactive | inactive | inactive | – | inactive | –
Cc1ccc(C)c(NC(=S)NCC(c2ccccc2)N(C)C)c1 (configuration not stated) | 260% (active) | 127% (active) | inactive | inactive | inactive | inactive | inactive | inactive | inactive | 49% (active) | inactive | 93.2% (active) | inactive | inactive | inactive | inactive | – | – | – | –
COc1cc(OC)c(OC)cc1CCC(C)NCCC(c1ccccc1)c1ccccc1 (configuration not stated) | 106% (active) | – | inactive | inactive | inactive | inactive | inactive | inactive | inactive | 28% (active) | inactive | 66.8% (active) | inactive | inactive | – | inactive | inactive | – | – | 11.2% (active)
CCn1c(N2CCN(CC(=O)Nc3cccc(C)c3C)CC2)nc2ccccc21 | 120% (active) | 57% (active) | inactive | inactive | inactive | inactive | inactive | inactive | inactive | 56.5% (active) | inactive | 23.9% (active) | inactive | inactive | inactive | inactive | – | – | – | –
COc1ccc(C(CNC(=O)/C=C/c2c(Cl)nc3ccccn23)N(C)C)cc1 (configuration not stated) | 268% (active) | 153% (active) | inactive | inactive | inactive | inactive | inactive | inactive | inactive | 41% (active) | inactive | 7.37% (active) | inactive | inactive | inactive | inactive | – | – | – | –
